We go through 17 compounds from PubChem BioAssay (NCATS).

Test in all cases: Primary qHTS to identify gynecologic anti-cancer compounds using libraries of approved drugs and bioactive compounds (AID 1345084); further: nearly all actives have a fitted effect of over 55% in size
On the technique in general: qHTS replaces the single test concentration by a dilution series.

Assay [1] relates to C33A. The note with it: Gynecologic cancer cell panel viability, ATPlite luminescence, 48 h; series mostly up to 57.5 µM. Summed up:
(§1)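 Cells, 1,000 per well, plated 16 h, then exposed 48 h at 37 C to compounds. Viability by ATPlite luminescence after 15 min at room temperature.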

Assay [2] relates to CASKI. The following applies: Gynecologic cancer cell panel viability, ATPlite luminescence, 48 h; series mostly up to 57.5 µM. Summed up:
as §1

Assay [3] has as its system Es-2. The following applies: Gynecologic cancer cell panel viability, ATPlite luminescence, 48 h; series mostly up to 57.5 µM. Summed up: as §1
For orientation: In ATP-based viability assays light output follows the ATP content of the culture.

In assay [4] the test system is HeLa. The note with it: Gynecologic cancer cell panel viability, ATPlite luminescence, 48 h; series mostly up to 57.5 µM. Summed up: as §1
Assay [5] deals with JEG-3. The following applies: Gynecologic cancer cell panel viability, ATPlite luminescence, 48 h; series mostly up to 57.5 µM. Summed up: as §1
Assay [6] relates to OV90. The following applies: Gynecologic cancer cell panel viability, ATPlite luminescence, 48 h; series mostly up to 57.5 µM. Summed up: as §1
For assay [7], the system named is PA-1. The note with it: Gynecologic cancer cell panel viability, ATPlite luminescence, 48 h; series mostly up to 57.5 µM. Summed up:
as §1

Assay [8] has as its system SKOV3. The following applies: Gynecologic cancer cell panel viability, ATPlite luminescence, 48 h; series mostly up to 57.5 µM. Summed up: as §1
Assay [9] deals with Tov-21-G. The note with it: Gynecologic cancer cell panel viability, ATPlite luminescence, 48 h; series mostly up to 57.5 µM. Summed up: as §1
The test system of assay [10] is Tov112D. The following applies: Gynecologic cancer cell panel viability, ATPlite luminescence, 48 h; series mostly up to 57.5 µM. Summed up:
as §1

Assay [11] has as its system Hek293T. The following applies: Gynecologic cancer cell panel viability, ATPlite luminescence, 48 h, control line for the selectivity index; series mostly up to 57.5 µM. Summed up: as §1
Assay [12] relates to CAOV3. The note with it: Gynecologic cancer cell panel viability, ATPlite luminescence, 48 h; series mostly up to 57.5 µM. Summed up: as §1

Structures are written as SMILES. Results filed as inconclusive are left out. A number with no mark means an inactive call. Activity calls are given as the source filed them. The call rests on the fitted dose curve; in most records, active means well fitted cell-killing curve with a large enough effect; inconclusive means small, poorly fitted or top-dose-only effect, or effect the other way; inactive means flat fitted curve, though single readings scatter.
Potency means the concentration at half of the fitted maximal effect.

For the compound `O=C(O)CC(CCc1ccccc1)OC1OC(CO)C(O)C(O)C1O` (configuration not stated), the Potency result in [1], in [3], in [4], in assay [5], in assay [6] and in assay [7] was “inactive” throughout. Also, the Potency entry in [8], in [9] and in [10] was “inactive” throughout. Moreover, in [2], the compound was called inactive.
For `C=C(CCO)C(=O)OCC1OCC(OC(=O)C(=C)CCO[C@@H]2O[C@H](COC(=O)C(=C)CCO[C@@H]3O[C@H](CO)[C@@H](O)[C@H](O)[C@H]3O)[C@@H](O)[C@H](O)[C@H]2O)C(O)C1O` (some centres not stated), the Potency result in assay [1], in assay [3], in assay [4], in assay [11], in [5] and in assay [6] was “inactive” throughout. The Potency result in [7], in assay [9] and in [10] was “inactive” throughout. Moreover, the result in assay [2] was inactive.
On to `N#Cc1cccc(-c2c[nH]c3ncnc(N4CCOCC4)c23)c1`, for which the Potency entry in [12], in assay [3], in assay [4], in [11], in [5] and in assay [6] was “inactive” throughout. Moreover, the Potency result in assay [7], in [8], in assay [9] and in assay [10] was “inactive” in each case. The result in [2] was inactive.
With `CCOC(=O)COc1ccc2c(c1)C[C@@H](NC[C@H](O)c1cccc(Cl)c1)CC2`, the Potency entry in [1], in assay [3], in [4], in assay [11], in [5] and in assay [6] was “inactive” each time. Also, the Potency entry in assay [7], in assay [9] and in assay [10] was “inactive” in each case. The compound was called inactive in assay [2].
Regarding `C/C(=C\CCC(C)(C)O)CCO[C@@H]1O[C@H](CO[C@@H]2O[C@@H](C)[C@H](O)[C@@H](O)[C@H]2O)[C@@H](O)[C@H](O)[C@H]1O`, the call in assay [2] was inactive. Moreover, the Potency entry in assay [3], in assay [4], in [11], in [5], in assay [6] and in assay [7] was “inactive” in each case. Moreover, the Potency entry in assay [9] and in [10] was “inactive” in each case.
For the compound `C[C@@H]1C[C@@H](O)[C@@]23CO[C@]2(CO)C[C@@H](O)CC3[C@@]12CC(c1ccoc1)OC2=O` (some centres not stated), the Potency result in assay [1], in assay [3], in assay [4], in assay [11], in assay [5] and in assay [7] was “inactive” each time. The Potency result in assay [9] and in [10] was “inactive” each time. In addition, in assay [2], the result was inactive.
`O=C(CCCCC1CCCCC1)N1CCC(c2cnc[nH]2)CC1`: the Potency result in assay [12], in assay [3], in [4], in assay [5], in assay [9] and in assay [10] was “inactive” each time. In addition, in assay [2], the call was inactive.
Regarding `CCCN(CCN1CCN(c2ccccc2OC)CC1)C1CCc2ncsc2C1` (configuration not stated), the Potency result in assay [1], in [3], in assay [4], in assay [11], in [5] and in assay [6] was “inactive” throughout. The Potency entry in assay [7], in [9] and in assay [10] was “inactive” each time. For the same compound, in assay [2], the outcome was inactive.
Turning to `COc1ccc(-c2ccn(CC[C@](C)(C(=O)NO)S(C)(=O)=O)c(=O)c2)c(F)c1`, the Potency is 22.4 µM (active) in assay [12]; 14.1 µM (active) in assay [3]; 20 µM (active) in assay [5]; 15.8 µM (active) in assay [6]; 25.1 µM (active) in assay [9].
As to `C=C1[C@H](OC(C)=O)[C@H]2[C@@H](OC(=O)c3ccccc3)[C@@H](C)C[C@]2(O)[C@@H](OC(C)=O)[C@H](C)/C=C/C(C)(C)C(=O)[C@H](OC(C)=O)[C@H]1OC(C)=O`, the Potency result in assay [12], in assay [3], in [4], in assay [11], in assay [5] and in assay [6] was “inactive” throughout. In addition, the Potency result in assay [7], in [8], in assay [9] and in [10] was “inactive” each time.
Turning to `C/C=C(\C)C(=O)OC1C(C)C2(O)C3C=C(C)C(=O)C3CC(CO)=CC2C2C(C)(C)C12OC(C)=O` (configuration not stated), the Potency entry in assay [12], in assay [4], in assay [11], in assay [5], in assay [6] and in assay [8] was “inactive” each time. The Potency result in [9] and in assay [10] was “inactive” throughout. For the same compound, the compound was called inactive in [2]. Moreover, the Potency in assay [3] was 0.112 µM (active).
In the case of `CC(CNS(=O)(=O)C(C)C)c1ccc(-c2ccc(C#N)cc2)cc1` (configuration not stated), the Potency entry in assay [12], in assay [4], in assay [7] and in assay [9] was “inactive” in each case. The Potency was 10 µM (active) in assay [6] and 8.91 µM (active) in assay [8].
For `C=C1CC[C@H]2[C@@](C)(CCC(OC3OC(CO)C(O)C(O)C3O)[C@@]2(C)CO)C1C(=O)CC1=CCOC1=O` (some centres not stated), the Potency entry in [1], in assay [3], in [4], in assay [11], in assay [5] and in [6] was “inactive” in each case. Also, the Potency entry in assay [7], in assay [9] and in assay [10] was “inactive” in each case. For the same compound, in assay [2], the compound was called inactive.
Consider `Cc1nnc(-c2ccc3occ(-c4ccc(S(C)=O)cc4)c3c2)o1` (configuration not stated), for which the compound was classed as inactive in assay [2]. The Potency entry in assay [4], in assay [11], in assay [5], in assay [8], in assay [9] and in assay [10] was “inactive” in each case.
As to `O=C(O)c1ccnc(-c2cc(C(=O)NCCc3ccccc3)ccn2)c1`, the Potency result in [12], in [3], in [4], in assay [11], in [5] and in assay [6] was “inactive” in each case. The Potency entry in assay [7], in assay [8], in assay [9] and in assay [10] was “inactive” throughout. Besides, the compound was called inactive in assay [2].
With `CC(=O)Nc1cccc2c1c(Sc1ccc(Cl)cc1)c(C)n2CC(=O)O`, the Potency result in assay [3], in [5] and in assay [8] was “inactive” throughout.
Regarding `COc1c(O[C@@H]2O[C@H](CO)[C@@H](O)[C@H](O)[C@H]2O)c(CCC(=O)O)cc2ccoc12`, the Potency entry in assay [12], in assay [3], in [4], in assay [11], in [6] and in assay [7] was “inactive” in each case. The Potency entry in assay [9] and in assay [10] was “inactive” each time. Besides, in [2], the compound was classed as inactive.
